Assay results published in PubChem BioAssay AID2284095 (EPA ToxCast).
Records with an inconclusive call do not appear. The source made the active and inactive calls. The calls were made as follows: active = hit-call score of the fitted dose curve at least 0.9, where 1 is the maximum; inconclusive = response in the unintended direction; inactive = score below 0.9.

Each molecule was assayed against human Chymotrypsin Serine Peptidase, ELANE (gene 1991) (UniProt P08246) (assay: ERF_FR_ENZ_hELANE: Eurofins (ERF) Enzymatic Neutrophil Elastase LeadHunter Assay for human Chymotrypsin Serine Peptidase).
Chain of human Chymotrypsin Serine Peptidase, ELANE (gene 1991) (P08246 whole entry, looked up): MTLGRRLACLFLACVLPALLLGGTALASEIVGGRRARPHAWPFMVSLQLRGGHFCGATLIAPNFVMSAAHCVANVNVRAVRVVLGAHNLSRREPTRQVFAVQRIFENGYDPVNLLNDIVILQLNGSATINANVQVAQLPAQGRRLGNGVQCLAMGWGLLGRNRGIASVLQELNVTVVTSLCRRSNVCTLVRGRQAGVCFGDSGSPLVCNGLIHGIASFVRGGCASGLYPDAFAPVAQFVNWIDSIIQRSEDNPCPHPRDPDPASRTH
Procedure: ERF_FR_ENZ_hELANE is a biochemical, single-readout assay that uses extracted gene-proteins in a cell-free assay. Measurements were taken 0.5 hour after chemical dosing in a 96-well plate. See Neutrophil Elastase Human Chymotrypsin Serine Peptidase Enzymatic Assay, Cerep.ERF_FR_ENZ_hELANE is an assay component calculated from the ERF_FR_ENZ_hELANE assay. It is designed to measure enzyme activity using a type of enzyme reporter as detected by absorbance with spectrophotometry technology.Data from the assay component ERF_FR_ENZ_hELANE was analyzed at the assay endpoint, ERF_FR_ENZ_hELANE, in the positive analysis fitting direction relative to DMSO as the negative control and baseline of activity. Using a type of enzyme reporter, loss-of-signal activity can be used to understand changes in enzymatic activity as they relate to gene ELANE. To generalize the intended target to other relatable targets, this assay endpoint is annotated to the protease intended target family, where the subfamily is serine peptidase.
Human cells are incubated for 30 minutes at 37 C with MeOSAAPV-pNa (0.4 mM) as sunstrate and 3',4'dichloroisocoumarin as control inhibitor. Test Sample Requirements: Minimum for 1) Screen: 60 ul of 10 mM stock -OR- 1 mg (pre-weighed) for 10 uM final testing. 2) Dose Response: 90 ul of 10 mM stock -OR- 1 mg (pre-weighed) for a top concentration at 10 uM.
For `COc1cc(CCC(=O)CC(=O)CCc2ccc(O)c(OC)c2)ccc1O`, the outcome was “inactive”.
`COc1cc(/C=C/C(=O)CC(=O)/C=C/c2ccc(O)c(OC)c2)ccc1O` was tested, and the outcome was “inactive”.
`O=C(/C=C/c1ccc(O)cc1)CC(=O)/C=C/c1ccc(O)cc1` was tested, and the AC50 was 8.6 µM (active).
